This is an account of results in PubChem BioAssay (NCI).

This is part of a sample that, as a whole, favours compounds with a hit. Of some 83,000 tested, about 20% had one in any assay.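 The test compound was applied at a single concentration to cells in 96-well plates for 48 hours, and percent growth was recorded.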 Calls of active or inactive are those of the source. The calls were made as follows: active = growth percent below 10; inactive = the rest.

For one experiment, the system named is OVCAR-5 ovarian. Put plainly: NCI-60 one-dose screen, 48 h (100 = growth as untreated, 0 = no growth, -100 = all killed). The conditions noted are these: 10 µM.
As for `COc1ccc(C2c3sc4ccc(C)cc4c3Oc3nc(N)nc(N)c32)cc1` (configuration not stated), the growth was 96.2% (inactive).
In the case of `Cc1cc(N=C2NC(=O)S/C2=C\c2ccc(F)cc2)n[nH]1`, the growth was 31% (inactive).
For the compound `Cn1cc(-c2nnc(N)nc2-c2c[nH]c3ccccc23)c2cc(Br)cnc21`, the growth is 94.3% (inactive).
On to `O=C(CC(=O)Nc1ccc(Oc2ncnc3scc(Nc4n[nH]c(=S)s4)c23)cc1)Nc1ccc(Cl)cc1`, for which the growth is 79% (inactive).
On to `O=C1NC2C=CC=CC2/C1=C1/SC(=S)N(C2CC(=O)N(c3ccc(Br)cc3)C2=O)C1=O` (configuration not stated), for which the growth is 104% (inactive).
On the same count and under the same terms, the result for `CC1(C)CC(=O)C2=C(C1)N(Cc1ccc(C(=O)O)cc1)C1=C(C(=O)CC(C)(C)C1)C2c1ccc(Cl)cc1` reads 106% (inactive); that for `Cc1ccc2c(c1)C(=O)/C(=C/c1ccc([N+](=O)[O-])cc1)S2`, 82.9% (inactive).
In the case of `O=C(Nc1ccc(OCc2ccc(Cl)cc2)cc1)Nc1ccc(Cl)c(C(F)(F)F)c1`, the growth is 53.3% (inactive).
Consider `Cn1cc(-c2nc(N)nnc2-c2c[nH]c3ccccc23)c2cc(Br)cnc21`, for which the growth is 21.8% (inactive).
The same measure, in the same setting: under `O=C(CSc1nc2ccccc2c(=O)n1-c1ccc(Cl)cc1)Nc1ccc(-c2nc3ccccc3[nH]2)cc1` stands 67.8% (inactive); under `Cc1ccc2c(c1)C(=O)/C(=C/c1c[nH]c3ccccc13)S2`, 87% (inactive); under `COc1cccc(O)c1/C=C1\SCc2cc3c(OC)cccc3[o+]c21`, 105% (inactive).
Turning to `COc1cc(C2CC(c3ccc(Oc4ccc(Cl)cc4)cc3)=NN2c2nc(-c3ccc(Cl)cc3)c(C#N)c(N3CCOCC3)n2)cc(OC)c1OC` (configuration not stated), the growth was 101% (inactive).
Regarding `O=C(Nc1ccc(OCC(=O)c2ccc(Cl)cc2)cc1)Nc1ccc(Cl)c(C(F)(F)F)c1`, the growth was 61.2% (inactive).
Still for that read-out and setting: under `Cc1ccc2sc3c(c2c1)Oc1nc[nH]c(=O)c1C3c1cccc(F)c1` (configuration not stated) stands 108% (inactive).
For the compound `Cc1cc(N=C2NC(=O)/C(=C/c3cc(C(C)(C)C)c(O)c(C(C)(C)C)c3)S2)n[nH]1`, the growth is 36.6% (inactive).
Still for that read-out and setting: the result for `COc1ccc(C2c3sc4ccc(C)cc4c3Oc3nc[nH]c(=O)c32)cc1` (configuration not stated) reads 113% (inactive); that for `COc1cccc(C(=O)CSc2nc(-c3ccc(OCc4ccccc4)c(OC)c3)c(C#N)c(=O)[nH]2)c1`, 100% (inactive); that for `Cc1ccc(COc2ccc(NC(=O)Nc3ccc(Cl)c(C(F)(F)F)c3)cc2)cc1`, 85% (inactive).
As for `CC(C)(C)c1cc(/C=C2\S/C(=N/c3ncn[nH]3)NC2=O)cc(C(C)(C)C)c1O`, the growth is 32.8% (inactive).
Same read-out and setting: under `Cn1cc(/C=C(/SS/C(=C/c2cn(C)c3cccc(C(=O)O)c23)C(=O)O)C(=O)O)c2c(C(=O)O)cccc21` stands 105% (inactive); under `COc1ccc(C(=O)COc2ccc(NC(=O)Nc3ccccc3)cc2)cc1`, 98.7% (inactive); under `CCn1c(SCC(=O)Nc2ccc(-c3nc4ccccc4[nH]3)cc2)nc2ccccc2c1=O`, -44.4% (active).
`O=C(Nc1ccc(OCc2ccc(F)cc2)cc1)Nc1ccc(Cl)c(C(F)(F)F)c1`: the growth was 31.9% (inactive).
On the same count and under the same terms, the result for `O=C(CC(=O)Nc1ccc(Oc2ncnc3scc(Nc4n[nH]c(=S)s4)c23)cc1)Nc1ccc(Br)cc1` reads 106% (inactive); that for `COc1ccc(C(=O)COc2ccc(NC(=O)Nc3ccc(Cl)c(C(F)(F)F)c3)cc2)cc1`, 67.7% (inactive).
On the same count and under the same terms, the result for `O=C(Nc1ccc(Oc2ncnc3scc(Nc4n[nH]c(=S)s4)c23)cc1)C1(C(=O)Nc2cccc(C(F)(F)F)c2)CC1` reads 87.9% (inactive); that for `O=C1NC(=S)S/C1=C\c1cn(-c2ccccc2)nc1-c1ccc([N+](=O)[O-])cc1`, 48.5% (inactive); that for `O=C(CSc1nc2ccccc2c(=O)n1-c1ccc(Cl)cc1)Nc1ccc(-c2nc3ccc([N+](=O)[O-])cc3[nH]2)cc1`, 92.6% (inactive).

The subject of the next experiment is OVCAR-4 ovarian. Described as above. The settings on record: 10 µM.
For the compound `COc1ccc(C2c3sc4ccc(C)cc4c3Oc3nc(N)nc(N)c32)cc1` (configuration not stated), the growth was 85.8% (inactive).
Same read-out and setting: under `Cc1cc(N=C2NC(=O)S/C2=C\c2ccc(F)cc2)n[nH]1` stands 22.7% (inactive); under `Cn1cc(-c2nnc(N)nc2-c2c[nH]c3ccccc23)c2cc(Br)cnc21`, 46.5% (inactive); under `O=C(CC(=O)Nc1ccc(Oc2ncnc3scc(Nc4n[nH]c(=S)s4)c23)cc1)Nc1ccc(Cl)cc1`, 90.2% (inactive).
On to `O=C1NC2C=CC=CC2/C1=C1/SC(=S)N(C2CC(=O)N(c3ccc(Br)cc3)C2=O)C1=O` (configuration not stated), for which the growth was 93.1% (inactive).
The same measure, in the same setting: under `CC1(C)CC(=O)C2=C(C1)N(Cc1ccc(C(=O)O)cc1)C1=C(C(=O)CC(C)(C)C1)C2c1ccc(Cl)cc1` stands 99.5% (inactive).
On to `Cc1ccc2c(c1)C(=O)/C(=C/c1ccc([N+](=O)[O-])cc1)S2`, for which the growth is 83.4% (inactive).
In the case of `O=C(Nc1ccc(OCc2ccc(Cl)cc2)cc1)Nc1ccc(Cl)c(C(F)(F)F)c1`, the growth is 13.8% (inactive).
On the same count and under the same terms, the result for `Cn1cc(-c2nc(N)nnc2-c2c[nH]c3ccccc23)c2cc(Br)cnc21` reads 32.1% (inactive); that for `O=C(CSc1nc2ccccc2c(=O)n1-c1ccc(Cl)cc1)Nc1ccc(-c2nc3ccccc3[nH]2)cc1`, -75.6% (active).
For `Cc1ccc2c(c1)C(=O)/C(=C/c1c[nH]c3ccccc13)S2`, the growth is 40.9% (inactive).
Still for that read-out and setting: under `COc1cc(C2CC(c3ccc(Oc4ccc(Cl)cc4)cc3)=NN2c2nc(-c3ccc(Cl)cc3)c(C#N)c(N3CCOCC3)n2)cc(OC)c1OC` (configuration not stated) stands 103% (inactive); under `O=C(Nc1ccc(OCC(=O)c2ccc(Cl)cc2)cc1)Nc1ccc(Cl)c(C(F)(F)F)c1`, 38.1% (inactive); under `Cc1ccc2sc3c(c2c1)Oc1nc[nH]c(=O)c1C3c1cccc(F)c1` (configuration not stated), 91.7% (inactive).
For the compound `Cc1cc(N=C2NC(=O)/C(=C/c3cc(C(C)(C)C)c(O)c(C(C)(C)C)c3)S2)n[nH]1`, the growth was -42.7% (active).
Same read-out and setting: the result for `COc1ccc(C2c3sc4ccc(C)cc4c3Oc3nc[nH]c(=O)c32)cc1` (configuration not stated) reads 85.3% (inactive); that for `COc1cccc(C(=O)CSc2nc(-c3ccc(OCc4ccccc4)c(OC)c3)c(C#N)c(=O)[nH]2)c1`, 96.8% (inactive).
With `Cc1ccc(COc2ccc(NC(=O)Nc3ccc(Cl)c(C(F)(F)F)c3)cc2)cc1`, the growth was 66.4% (inactive).
Still for that read-out and setting: the result for `CC(C)(C)c1cc(/C=C2\S/C(=N/c3ncn[nH]3)NC2=O)cc(C(C)(C)C)c1O` reads 33.8% (inactive); that for `Cn1cc(/C=C(/SS/C(=C/c2cn(C)c3cccc(C(=O)O)c23)C(=O)O)C(=O)O)c2c(C(=O)O)cccc21`, 99.6% (inactive).
On the same count and under the same terms, the result for `COc1ccc(C(=O)COc2ccc(NC(=O)Nc3ccccc3)cc2)cc1` reads 87.2% (inactive); that for `CCn1c(SCC(=O)Nc2ccc(-c3nc4ccccc4[nH]3)cc2)nc2ccccc2c1=O`, -84.1% (active).
Turning to `O=C(Nc1ccc(OCc2ccc(F)cc2)cc1)Nc1ccc(Cl)c(C(F)(F)F)c1`, the growth is 19% (inactive).
On the same count and under the same terms, the result for `O=C(CC(=O)Nc1ccc(Oc2ncnc3scc(Nc4n[nH]c(=S)s4)c23)cc1)Nc1ccc(Br)cc1` reads 106% (inactive); that for `COc1ccc(C(=O)COc2ccc(NC(=O)Nc3ccc(Cl)c(C(F)(F)F)c3)cc2)cc1`, 19% (inactive).
Same read-out and setting: under `O=C(Nc1ccc(Oc2ncnc3scc(Nc4n[nH]c(=S)s4)c23)cc1)C1(C(=O)Nc2cccc(C(F)(F)F)c2)CC1` stands 108% (inactive); under `O=C1NC(=S)S/C1=C\c1cn(-c2ccccc2)nc1-c1ccc([N+](=O)[O-])cc1`, 15% (inactive).
For the compound `O=C(CSc1nc2ccccc2c(=O)n1-c1ccc(Cl)cc1)Nc1ccc(-c2nc3ccc([N+](=O)[O-])cc3[nH]2)cc1`, the growth was -12.1% (active).
